For part of these data: Results with a measured potency or affinity are listed apart. Active and inactive are the calls of the source.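 How the source made its calls, unless noted: active means primary screen active and over 50% activation in each of two duplicate runs; inactive means the rest.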
Legend:
[1] = system: TRPC4 beta (transient receptor potential cation channel C4), mouse; experiment: TRPC4 cation channel opening, retest – cell-based, Fluo4 calcium, HEK293 TRPC4beta/mu-opioid, duplicates, 10 µM, confirmation (AID 2426;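 active means fluorescence ratio normalized to control raised more than 50% in primary screen plus both repeat runs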); conditions: Fluo4 calcium fluorescence, at 10 µM; active compounds read high
[2] = system: transient receptor potential cation channel C4 beta (TRPC4), mouse; experiment: TRPC4 cation channel opening, second retest – cell-based, second round, Fluo4, HEK293 TRPC4beta/mu-opioid, 1 µM, confirmation (AID 2461); conditions: Fluo4 calcium fluorescence, at 1 µM; active compounds read high
[3] = system: TRPC4 (transient receptor potential cation channel C4 beta), mouse; experiment: potentiation of DAMGO EC20 TRPC4 response – cell-based, second round, Fluo-4, HEK293 TRPC4beta/mu-opioid, 1 µM, confirmation (AID 2554;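 active means primary screen hit whose fluorescence ratio, in both repeats, exceeds the weak agonist control mean by 3 SD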); conditions: DAMGO EC20, Fluo-4 calcium flux, at 1 µM; active compounds read high
[4] = system: TRPC4 beta (transient receptor potential cation channel C4), mouse; experiment: potentiation of DAMGO EC20 TRPC4 response – cell-based, Fluo-4, HEK293 TRPC4beta/mu-opioid, confirmation (AID 2555;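 active means primary screen hit whose calcium fluorescence ratio, in both repeats, exceeds the weak agonist control mean by 3 SD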); conditions: DAMGO EC20, Fluo-4 calcium flux, at 10 µM; active compounds read high
[5] = target: Short transient receptor potential channel 4 (Mus musculus) (UniProt Q9QUQ5); experiment: blockers of DAMGO-evoked TRPC4 calcium flux – cell-based, Fluo4, HEK293 TRPC4beta/mu-opioid, confirmation (AID 2636;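 active means calcium signal cut by more than 3 SD below the full-agonist control yet still positive, in both repeats and the earlier primary screen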); conditions: at 10 µM; active compounds read high
[6] = target: Short transient receptor potential channel 4 (Mus musculus) (UniProt Q9QUQ5); experiment: blockers of DAMGO-evoked TRPC4 calcium flux – cell-based, second round, Fluo4, HEK293 TRPC4beta/mu-opioid, 1 µM, confirmation (AID 2637;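 active means calcium signal ratio cut to more than 3 SD under the fully stimulated control mean yet still positive, in both repeats and the primary screen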;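 on inhibition: percent of integrated ratio relative to wells lacking test compound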); conditions: at 1 µM; active compounds read high
[7] = target: Short transient receptor potential channel 4 (Mus musculus) (UniProt Q9QUQ5); experiment: calcium entry via TRPC4 opening agents – cell-based, HEK293 TRPC4/mu-opioid, Fluo-4 calcium, dose response (AID 434937;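 active means primary screen activator hit with a dose response curve and TRPC4 channel activation at any tested dose; inactive means no activation, no dose response, or not a primary hit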)
[8] = target: Short transient receptor potential channel 4 (Mus musculus) (UniProt Q9QUQ5); experiment: potentiation of DAMGO-evoked TRPC4 calcium signal – cell-based, HEK293 TRPC4/mu-opioid, Fluo-4 calcium, EC20 DAMGO, dose response (AID 434941;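 active means earlier screen potentiator hit that boosts the TRPC4 ion channel at some dose, with a dose response; inactive means no potentiation, no dose response, or not a prior hit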;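 further: calcium entry triggered by an EC20 dose of DAMGO at the co-expressed mu-opioid receptor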)
[9] = target: Short transient receptor potential channel 4 (Mus musculus) (UniProt Q9QUQ5); experiment: block of DAMGO-driven TRPC4 calcium entry – cell-based, HEK293 TRPC4/mu-opioid, Fluo-4 calcium, dose response (AID 434942;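 active means primary screen inhibitor hit that blocks the TRPC4 channel at some tested dose, yielding a dose curve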)
[10] = target: Short transient receptor potential channel 6 (Mus musculus) (UniProt Q61143); experiment: TRPC6 blockade by TRPC4 inhibitor hits – cell-based, HEK293, membrane potential dye, duplicate, selectivity assay for TRPC4 inhibitor project, confirmation (AID 434948;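 active means active in primary screen and both duplicates, each dropping signal beyond three positive-control SD with fluorescence still positive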); conditions: HEK293 TRPC6, membrane potential dye fluorescence, at 10 µM; inhibition: active compounds read high, stimulated with maximal-effect acetylcholine unless noted; outcome: stimulated with maximal-effect acetylcholine unless noted
[11] = target: Short transient receptor potential channel 6 (Mus musculus) (UniProt Q61143); experiment: TRPC6 opening by TRPC4 activator hits – cell-based, HEK293, membrane potential dye, duplicate, selectivity assay for TRPC4 activator project, confirmation (AID 434950;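 active means membrane potential signal rise above negative control mean plus 3 SD in both duplicates, also active in the earlier TRPC4 screen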); conditions: HEK293 TRPC6, membrane potential fluorescence, at 10 µM; activation: active compounds read high; outcome: activation
[12] = target: Short transient receptor potential channel 6 (Mus musculus) (UniProt Q61143); experiment: positive modulators of mouse TRPC6 channel – HEK293 cells, membrane potential dye, duplicate, selectivity assay for TRPC4 potentiator project, confirmation (AID 434952;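 active means compound raising the membrane signal above positive-control mean plus 3 SD in both repeats, and a primary screen hit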); conditions: HEK293 TRPC6, membrane potential dye fluorescence, at 10 µM; maximal acetylcholine added after compound unless noted
[13] = target: Short transient receptor potential channel 4 (Mus musculus) (UniProt Q9QUQ5); experiment: calcium flux activators in TRPC4/5HT1a cells, counter-screen for TRPC4 activator project, cell-based, second counter screen, HEK293 TRPC4/5HT1a, Fluo-4 (AID 434977;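 active means calcium signal rise above buffer-control mean plus 5 SD in both duplicates, and also a hit in the primary screen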); conditions: Fluo-4 calcium flux, at 10 µM; active compounds read high
[14] = serotonin-gated TRPC4 signal block – cell-based, second counter screen, HEK293 TRPC4/5HT1a, Fluo-4, counter-screen for TRPC4 inhibitor project, confirmation (AID 434978;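 active means primary screen active whose calcium signal fell more than 3 SD beyond the full-serotonin control mean in both duplicate plates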;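 on outcome: serotonin given first at submaximal then at maximal dose after compound preincubation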); conditions: Fluo-4 calcium flux, at 10 µM; inhibition: active compounds read high, serotonin added to trigger calcium flux unless noted; outcome: serotonin added to trigger calcium flux unless noted
[15] = system: TRPC4 (mouse), co-expressed with 5HT1a in HEK293; experiment: enhancement of serotonin-evoked TRPC4 response – cell-based, second counter screen, HEK293 TRPC4/5HT1a, Fluo-4, counter-screen for TRPC4 potentiator project, confirmation (AID 434979;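 active means signal rise over 3 SD above mean of control wells given weak agonist, in both repeats and first screen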); conditions: Fluo-4 calcium flux, at 10 µM; outcome: serotonin added at its EC20 dose unless noted; potentiation: active compounds read high, serotonin added at its EC20 dose unless noted
[16] = nonspecific calcium rise without TRPC4 – cell-based, HEK293 mu-opioid receptor line, counter-screen for TRPC4 activator project, confirmation (AID 449723;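 active means hit in primary screen, with calcium signal over 5 SD above buffer well mean in both duplicates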;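 further: counter screen cells carry the mu-opioid receptor alone and lack TRPC4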); conditions: HEK293 mu-opioid cells, Fluo-4 calcium fluorescence, at 10 µM; active compounds read high
[17] = nonspecific potentiation of DAMGO calcium response – cell-based, HEK293 mu-opioid receptor line, counter-screen for TRPC4 allosteric potentiator project, confirmation (AID 449724;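 active means calcium signal rise more than 3 SD above the low-dose agonist control mean, in both duplicate plates and the primary screen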); conditions: HEK293 mu-opioid receptor cells, Fluo-4 calcium flux, at 10 µM; compound added before EC20 DAMGO stimulus unless noted

Short transient receptor potential channel 4 (Mus musculus), sequence (Q9QUQ5 whole entry, looked up): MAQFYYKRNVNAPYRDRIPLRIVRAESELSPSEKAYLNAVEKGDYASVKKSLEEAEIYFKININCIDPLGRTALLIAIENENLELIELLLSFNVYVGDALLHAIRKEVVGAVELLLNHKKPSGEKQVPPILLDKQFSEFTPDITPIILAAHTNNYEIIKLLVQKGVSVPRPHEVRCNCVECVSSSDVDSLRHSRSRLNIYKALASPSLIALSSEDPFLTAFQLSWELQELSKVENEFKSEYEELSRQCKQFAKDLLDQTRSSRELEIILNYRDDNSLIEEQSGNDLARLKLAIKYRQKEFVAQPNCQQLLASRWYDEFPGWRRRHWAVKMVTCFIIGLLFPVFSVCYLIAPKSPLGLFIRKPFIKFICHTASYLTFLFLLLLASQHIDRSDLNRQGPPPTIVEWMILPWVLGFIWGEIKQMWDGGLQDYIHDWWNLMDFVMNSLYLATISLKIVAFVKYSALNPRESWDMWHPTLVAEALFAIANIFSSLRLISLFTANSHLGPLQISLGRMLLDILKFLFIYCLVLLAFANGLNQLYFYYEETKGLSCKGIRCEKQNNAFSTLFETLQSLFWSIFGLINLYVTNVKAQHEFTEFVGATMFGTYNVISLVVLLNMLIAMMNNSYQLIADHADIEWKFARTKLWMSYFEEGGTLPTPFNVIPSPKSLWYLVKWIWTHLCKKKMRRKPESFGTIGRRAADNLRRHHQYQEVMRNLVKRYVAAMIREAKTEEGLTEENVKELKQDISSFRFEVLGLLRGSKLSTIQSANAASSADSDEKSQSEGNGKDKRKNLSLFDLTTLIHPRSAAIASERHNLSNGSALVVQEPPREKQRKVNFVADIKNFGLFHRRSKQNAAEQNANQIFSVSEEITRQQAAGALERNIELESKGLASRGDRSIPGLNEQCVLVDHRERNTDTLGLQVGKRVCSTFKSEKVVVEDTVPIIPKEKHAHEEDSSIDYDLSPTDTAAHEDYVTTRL
Short transient receptor potential channel 6 (Mus musculus), sequence (Q61143 whole entry, looked up): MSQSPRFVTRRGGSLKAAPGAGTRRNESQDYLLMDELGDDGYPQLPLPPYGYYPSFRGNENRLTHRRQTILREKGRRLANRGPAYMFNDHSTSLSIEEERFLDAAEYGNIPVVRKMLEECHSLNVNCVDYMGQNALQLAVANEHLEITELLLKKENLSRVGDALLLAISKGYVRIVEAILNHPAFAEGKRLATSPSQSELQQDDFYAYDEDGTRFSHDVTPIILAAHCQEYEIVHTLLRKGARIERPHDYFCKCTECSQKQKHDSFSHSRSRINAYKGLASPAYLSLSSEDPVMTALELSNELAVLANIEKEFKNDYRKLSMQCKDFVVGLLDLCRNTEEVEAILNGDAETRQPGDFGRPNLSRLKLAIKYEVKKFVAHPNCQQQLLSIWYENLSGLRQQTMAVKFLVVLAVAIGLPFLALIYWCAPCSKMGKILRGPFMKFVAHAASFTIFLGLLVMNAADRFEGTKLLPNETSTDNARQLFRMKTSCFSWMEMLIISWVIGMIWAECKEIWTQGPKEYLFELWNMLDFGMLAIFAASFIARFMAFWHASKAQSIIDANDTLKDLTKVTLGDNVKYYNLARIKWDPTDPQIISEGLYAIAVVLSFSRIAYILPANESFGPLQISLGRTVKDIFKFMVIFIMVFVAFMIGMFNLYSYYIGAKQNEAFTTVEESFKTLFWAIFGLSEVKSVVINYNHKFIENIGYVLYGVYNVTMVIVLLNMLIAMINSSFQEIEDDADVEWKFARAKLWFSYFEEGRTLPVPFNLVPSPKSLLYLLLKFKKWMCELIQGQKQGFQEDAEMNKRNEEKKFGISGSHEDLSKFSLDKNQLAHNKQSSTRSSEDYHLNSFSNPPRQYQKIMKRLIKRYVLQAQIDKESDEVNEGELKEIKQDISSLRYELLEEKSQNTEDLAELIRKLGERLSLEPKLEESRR

CN1CCN(c2cccc3c2C(=O)c2ccccc2C3=O)CC1
inactive: outcome [1] | outcome [2] | outcome [5] | outcome [6] | outcome [7] | outcome [8] | outcome [9] | outcome [10] | outcome [11] | outcome [12] | outcome [13] | outcome [14] | outcome [15] | outcome [16] | outcome [17]
active: potentiation [3] 16% | potentiation [4] 8%

FC(F)(F)c1ccc(CN2CCNCC2)cc1
inactive: outcome [1] | outcome [2] | outcome [5] | outcome [6] | outcome [7] | outcome [8] | outcome [9] | outcome [10] inactive [setting not given] | outcome [11] | outcome [12] inactive [setting not given] | outcome [13] | outcome [14] inactive [setting not given] | outcome [16] | outcome [17] inactive [setting not given]
active: potentiation [3] 26% | potentiation [4] 22% | potentiation [15] 25.6% [active compounds read high]

Clc1ccc2c(c1)C(c1ccccc1Cl)=NCc1nnc(N3CCN(CCOc4ccccc4)CC3)n1-2
inactive: outcome [1] | outcome [2] | outcome [3] | outcome [5] | outcome [6] | outcome [7] | outcome [8] | outcome [9] | outcome [10] | outcome [11] | outcome [12] | outcome [13] | outcome [14] | outcome [16] | outcome [17]
active: potentiation [4] 9% | potentiation [15] 13.8%

CCc1ccc(OCCCN=C(C)c2c(O)n(C)c(=O)n(C)c2=O)cc1
inactive: outcome [1] | outcome [2] | outcome [3] | outcome [4] | outcome [5] | outcome [6] | outcome [7] | outcome [8] | outcome [9] | outcome [10] inactive [setting not given] | outcome [11] | outcome [12] inactive [setting not given] | outcome [13] | outcome [14] inactive [setting not given] | outcome [16] | outcome [17] inactive [setting not given]
active: potentiation [15] 13.7% [active compounds read high]

COc1ccc(C[C@@H]2c3cc(O)c(OC)cc3CCN2C)cc1O
inactive: outcome [1] | outcome [2] | outcome [3] | outcome [4] | outcome [5] | outcome [6] | outcome [7] | outcome [8] | outcome [9] | outcome [10] | outcome [11] | outcome [12] | outcome [13] | outcome [14] | outcome [15] | outcome [16] | outcome [17]

CC(C)CN(CC(C)C)c1ccc(C=C2C(=O)NC(=S)NC2=O)cc1[N+](=O)[O-]
active: inhibition [5] 98% | inhibition [6] 52% | inhibition [14] 8.19% [active compounds read high]
inactive: outcome [1] | outcome [2] | outcome [3] | outcome [4] | outcome [7] | outcome [8] | outcome [10] inactive [setting not given] | outcome [11] | outcome [12] inactive [setting not given] | outcome [13] | outcome [15] inactive [setting not given] | outcome [16] | outcome [17] inactive [setting not given]

COc1ccc(OC)c(CN2CCCC(C(=O)c3sccc3C)C2)c1 (stereo not drawn)
inactive: outcome [1] | outcome [2] | outcome [3] | outcome [4] | outcome [7] | outcome [8] | outcome [10] | outcome [11] | outcome [12] | outcome [13] | outcome [15] | outcome [16] | outcome [17]
active: inhibition [5] 97% | inhibition [6] 50% | inhibition [14] 25.9%

COc1ccc2[nH]cc(CCN(C)C)c2c1
active: potentiation [3] 7%
inactive: outcome [1] | outcome [2] | outcome [4] | outcome [5] | outcome [6] | outcome [7] | outcome [9] | outcome [10] inactive [setting not given] | outcome [11] | outcome [12] inactive [setting not given] | outcome [13] | outcome [14] inactive [setting not given] | outcome [15] inactive [setting not given] | outcome [16] | outcome [17] inactive [setting not given]

Cc1cccc(N2CCc3c2nc2ccccc2c3N)c1
inactive: outcome [1] | outcome [2] | outcome [3] | outcome [4] | outcome [7] | outcome [8] | outcome [10] | outcome [11] | outcome [12] | outcome [13] | outcome [15] | outcome [16] | outcome [17]
active: inhibition [5] 67% | inhibition [6] 51% | inhibition [14] 24.6%

CCOC(=O)C1(CCc2ccccc2)CCN(Cc2ccco2)CC1
inactive: outcome [1] | outcome [2] | outcome [3] | outcome [4] | outcome [6] | outcome [7] | outcome [8] | outcome [10] | outcome [11] | outcome [12] | outcome [13] | outcome [14] | outcome [15] | outcome [16] | outcome [17]
active: inhibition [5] 94%

Cc1ccc(C2CN(C)CC2C(=O)c2ccc(F)cc2)cc1 (stereo not drawn)
inactive: outcome [1] | outcome [2] | outcome [3] | outcome [4] | outcome [7] | outcome [8] | outcome [10] | outcome [11] | outcome [12] | outcome [13] | outcome [15] | outcome [16] | outcome [17]
active: inhibition [5] 87% | inhibition [6] 42% | inhibition [14] 38%

Cc1ccsc1C(=O)C1CCCN(Cc2ccccc2O)C1 (stereo not drawn)
inactive: outcome [1] | outcome [2] | outcome [3] | outcome [4] | outcome [6] | outcome [7] | outcome [8] | outcome [10] | outcome [11] | outcome [12] | outcome [13] | outcome [15] | outcome [16] | outcome [17]
active: inhibition [5] 84% | inhibition [14] 44.9%

CCC1=Nc2cc(C(=O)N3CCC4(CC3)OCCO4)ccc2Sc2ccc(C)cc21
active: inhibition [5] 74%
inactive: outcome [1] | outcome [2] | outcome [3] | outcome [4] | outcome [6] | outcome [7] | outcome [8] | outcome [10] inactive [setting not given] | outcome [11] | outcome [12] inactive [setting not given] | outcome [13] | outcome [14] inactive [setting not given] | outcome [15] inactive [setting not given] | outcome [16] | outcome [17] inactive [setting not given]
